Source: PubChem BioAssay (NCI)
The panel holds about 83,000 compounds, 20% with a hit somewhere; the sample as a whole holds those more often.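 A percent growth of 40 corresponds to 60% growth inhibition; 0 means no net growth; -100 means all cells died. Active threshold: below 10.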 The source made the active and inactive calls.

What was measured:
Assay in all cases: NCI-60 one-dose screen, 48 h (100 = growth as untreated, 0 = no growth, -100 = all killed)
RPMI-8226 leukemia = conditions: 10 µM unless noted
OVCAR-8 ovarian = conditions: 10 µM unless noted
OVCAR-5 ovarian = conditions: 10 µM unless noted
OVCAR-4 ovarian = conditions: 10 µM unless noted
SK-OV-3 ovarian = conditions: 10 µM unless noted
IGROV1 ovarian = conditions: 10 µM unless noted
OVCAR-3 ovarian = conditions: 10 µM unless noted
HS 578T breast = conditions: 10 µM unless noted
NCI/ADR-RES ovarian = conditions: 10 µM unless noted
T-47D breast = conditions: 10 µM unless noted
BT-549 breast = conditions: 10 µM unless noted
MDA-MB-435 melanoma = conditions: 10 µM unless noted
SW-620 colon = conditions: 10 µM unless noted
MCF7 breast = conditions: 10 µM
HCT-116 colon = conditions: 10 µM unless noted
HCC-2998 colon = conditions: 10 µM unless noted
KM12 colon = conditions: 10 µM unless noted

Measured: growth

COc1ccc(OC)c(/C=C/C(=O)c2c(C)nc3ccccc3c2/C=C/c2ccccc2)c1
inactive: RPMI-8226 leukemia 19.5% | OVCAR-8 ovarian 40.5% | OVCAR-5 ovarian 80% | OVCAR-4 ovarian 59.3% | SK-OV-3 ovarian 91% | IGROV1 ovarian 52.6% | OVCAR-3 ovarian 37.4% | HS 578T breast 68% | NCI/ADR-RES ovarian 58.9% | T-47D breast 30.6% | BT-549 breast 59% | MDA-MB-435 melanoma 46.4% | SW-620 colon 36.5% | MCF7 breast 19.8% | HCT-116 colon 34.1% | HCC-2998 colon 93.6% | KM12 colon 69.4%

CC(=O)n1cc(-c2c[nH]c3ccccc23)c(-c2ccc(Cl)cc2)n1
inactive: RPMI-8226 leukemia 86.5% | OVCAR-8 ovarian 96.8% | OVCAR-5 ovarian 94.2% | OVCAR-4 ovarian 62% | SK-OV-3 ovarian 95.9% | IGROV1 ovarian 74.9% | OVCAR-3 ovarian 90% | HS 578T breast 94% | NCI/ADR-RES ovarian 86.4% | T-47D breast 72.7% | BT-549 breast 76.8% | MDA-MB-435 melanoma 88.5% | SW-620 colon 89% | MCF7 breast 71.5% | HCT-116 colon 61.7% | HCC-2998 colon 109% | KM12 colon 84.8%

CC(=O)c1ccc(Cc2ccc(C(C)=O)s2)s1
inactive: RPMI-8226 leukemia 95.2% | OVCAR-8 ovarian 107% | OVCAR-5 ovarian 100% | OVCAR-4 ovarian 96.5% | SK-OV-3 ovarian 109% | IGROV1 ovarian 96.1% | OVCAR-3 ovarian 100% | HS 578T breast 109% | NCI/ADR-RES ovarian 106% | T-47D breast 96.7% | BT-549 breast 110% | MDA-MB-435 melanoma 107% | SW-620 colon 103% | MCF7 breast 85.1% | HCT-116 colon 103% | HCC-2998 colon 104% | KM12 colon 95.2%

CCOc1ccccc1CN1CCc2nc3cc(C(C)(C)C)[nH]n3c(=O)c2C1
inactive: RPMI-8226 leukemia 101% | OVCAR-8 ovarian 103% | OVCAR-5 ovarian 97.9% | OVCAR-4 ovarian 101% | SK-OV-3 ovarian 110% | IGROV1 ovarian 99.5% | OVCAR-3 ovarian 106% | HS 578T breast 100% | NCI/ADR-RES ovarian 91.8% | T-47D breast 98.6% | BT-549 breast 106% | MDA-MB-435 melanoma 104% | SW-620 colon 105% | MCF7 breast 98% | HCT-116 colon 102% | HCC-2998 colon 98.7% | KM12 colon 98.2%

COc1ccc(CCN2C(=O)/C(=C/c3ccc(C4Oc5ccccc5C5CC(c6cccc(OC)c6)=NN54)cc3)SC2=S)cc1 (stereo unspecified)
inactive: RPMI-8226 leukemia 103% | OVCAR-8 ovarian 102% | OVCAR-5 ovarian 99.9% | OVCAR-4 ovarian 98.9% | SK-OV-3 ovarian 97.7% | IGROV1 ovarian 104% | OVCAR-3 ovarian 102% | HS 578T breast 101% | NCI/ADR-RES ovarian 104% | T-47D breast 100% | BT-549 breast 108% | MDA-MB-435 melanoma 104% | SW-620 colon 98.4% | MCF7 breast 93% | HCT-116 colon 102% | HCC-2998 colon 98.6% | KM12 colon 105%

COc1ccc(-c2nc(-c3ccccn3)c(-c3ccccn3)n2CC(C)C)cc1OC1CCCC1
active: RPMI-8226 leukemia -1.78% | SK-OV-3 ovarian 8.21% | KM12 colon 8.2%
inactive: OVCAR-8 ovarian 15.7% | OVCAR-5 ovarian 33.8% | OVCAR-4 ovarian 13.5% | IGROV1 ovarian 19.6% | OVCAR-3 ovarian 15.5% | HS 578T breast 43.3% | NCI/ADR-RES ovarian 10.9% | T-47D breast 21.5% | BT-549 breast 38.5% | MDA-MB-435 melanoma 26.9% | SW-620 colon 21.9% | MCF7 breast 10.8% | HCT-116 colon 14.7% | HCC-2998 colon 24.4%

O=S(=O)(c1ccccc1)n1cc2c(c1-c1ccccc1)CCc1sc(Nc3ccccc3)nc1-2
inactive: RPMI-8226 leukemia 67.7% | OVCAR-8 ovarian 79.8% | OVCAR-5 ovarian 94.4% | OVCAR-4 ovarian 75.2% | SK-OV-3 ovarian 99.7% | IGROV1 ovarian 115% | OVCAR-3 ovarian 72.5% | HS 578T breast 98.3% | NCI/ADR-RES ovarian 76.8% | T-47D breast 64.1% | BT-549 breast 103% | MDA-MB-435 melanoma 88% | SW-620 colon 94.4% | MCF7 breast 72.9% | HCT-116 colon 83.3% | HCC-2998 colon 110% | KM12 colon 82.7%

COc1ccc(C)c2sc(N(Cc3cccnc3)C(=O)c3ccc(C#N)cc3)nc12
inactive: OVCAR-5 ovarian 24.3% | OVCAR-4 ovarian 14.3% | SK-OV-3 ovarian 12.6% | OVCAR-3 ovarian 15.1% | BT-549 breast 21.7% | MDA-MB-435 melanoma 10.1% | SW-620 colon 10.8% | HCT-116 colon 13.2% | HCC-2998 colon 10.9% | KM12 colon 18.2%
active: RPMI-8226 leukemia 8.4% | OVCAR-8 ovarian -10.5% | IGROV1 ovarian -14.3% | HS 578T breast -1.42% | NCI/ADR-RES ovarian 9.32% | T-47D breast -0.727% | MCF7 breast 3.83%

Cc1ccc(OCCCCCCNCCO)c(C)c1
inactive: OVCAR-5 ovarian 35.9% | OVCAR-4 ovarian 16.8% | SK-OV-3 ovarian 16.8% | OVCAR-3 ovarian 24% | HS 578T breast 18.5% | BT-549 breast 27.6% | MDA-MB-435 melanoma 15.2% | SW-620 colon 18.1% | HCT-116 colon 19.1% | KM12 colon 15.1%
active: RPMI-8226 leukemia 9.43% | OVCAR-8 ovarian -10% | IGROV1 ovarian -4.59% | NCI/ADR-RES ovarian 8.9% | T-47D breast 5.9% | MCF7 breast 9.1% | HCC-2998 colon -6.64%

CCOC(=O)c1cnc2ccc(Cl)cc2c1NCCCN(C)C
active: RPMI-8226 leukemia -3.54% | OVCAR-8 ovarian -3.54% | OVCAR-4 ovarian -12.1% | IGROV1 ovarian -16.2% | NCI/ADR-RES ovarian 7.93% | MCF7 breast 7.48% | HCC-2998 colon -13.2%
inactive: OVCAR-5 ovarian 53.8% | SK-OV-3 ovarian 14.5% | OVCAR-3 ovarian 18.8% | HS 578T breast 33% | T-47D breast 14.6% | BT-549 breast 31.6% | MDA-MB-435 melanoma 19.6% | SW-620 colon 14.6% | HCT-116 colon 12.4% | KM12 colon 17.5%

Cc1ccc(NCCNCC(O)CO)c2c(=O)c3ccccc3sc12 (stereo unspecified)
inactive: RPMI-8226 leukemia 34.6% | OVCAR-8 ovarian 14.2% | OVCAR-5 ovarian 46.8% | OVCAR-4 ovarian 34.7% | SK-OV-3 ovarian 31.8% | IGROV1 ovarian 24.3% | OVCAR-3 ovarian 29.9% | HS 578T breast 33.1% | NCI/ADR-RES ovarian 26.8% | T-47D breast 53.8% | BT-549 breast 63.2% | KM12 colon 15.4%
active: MDA-MB-435 melanoma -26% | SW-620 colon -78.7% | MCF7 breast -53.6% | HCT-116 colon -66.1% | HCC-2998 colon -75.1%

COc1ccc(Cn2c(Br)c3c(c2Br)-c2nc(N)sc2CC3)cc1
inactive: RPMI-8226 leukemia 27.3% | OVCAR-8 ovarian 41% | OVCAR-5 ovarian 91.4% | OVCAR-4 ovarian 47.8% | SK-OV-3 ovarian 24% | IGROV1 ovarian 34.7% | HS 578T breast 34.1% | NCI/ADR-RES ovarian 18.5% | T-47D breast 50.4% | BT-549 breast 51.4% | SW-620 colon 16% | MCF7 breast 17.7% | HCT-116 colon 17.8% | HCC-2998 colon 66.9% | KM12 colon 29.6%
active: OVCAR-3 ovarian 7.35% | MDA-MB-435 melanoma -40.6%

COc1cc(NC(=O)CCSc2nc3ccccc3c(=O)n2Cc2ccccc2)cc(OC)c1OC
inactive: RPMI-8226 leukemia 56.9% | OVCAR-8 ovarian 79.3% | OVCAR-5 ovarian 91% | OVCAR-4 ovarian 63.4% | SK-OV-3 ovarian 99.3% | IGROV1 ovarian 99.4% | OVCAR-3 ovarian 88.1% | HS 578T breast 77.3% | NCI/ADR-RES ovarian 82.1% | T-47D breast 78.1% | BT-549 breast 86% | MDA-MB-435 melanoma 89.9% | SW-620 colon 93.6% | MCF7 breast 84.1% | HCT-116 colon 83.7% | HCC-2998 colon 99.6% | KM12 colon 87.1%

COc1cc(-c2c3c(cn2S(=O)(=O)c2ccccc2)-c2nc(N)sc2CC3)cc(OC)c1OC
inactive: RPMI-8226 leukemia 25.3% | OVCAR-8 ovarian 32.7% | OVCAR-5 ovarian 43.4% | OVCAR-4 ovarian 56% | SK-OV-3 ovarian 12.6% | IGROV1 ovarian 31.6% | HS 578T breast 23% | NCI/ADR-RES ovarian 14.9% | T-47D breast 44% | BT-549 breast 48.5% | SW-620 colon 25.6% | MCF7 breast 18.5% | HCT-116 colon 24% | HCC-2998 colon 45.5% | KM12 colon 28.5%
active: OVCAR-3 ovarian -43.5% | MDA-MB-435 melanoma -32.1%

CCCCNc1nc(NC(C)(C)C)nc(NC(C)(C)C)n1
inactive: RPMI-8226 leukemia 17.7% | OVCAR-8 ovarian 59.5% | OVCAR-5 ovarian 62% | OVCAR-4 ovarian 55.2% | SK-OV-3 ovarian 81.9% | IGROV1 ovarian 51.3% | OVCAR-3 ovarian 54.2% | HS 578T breast 67.7% | NCI/ADR-RES ovarian 53.3% | T-47D breast 45.3% | BT-549 breast 79.9% | MDA-MB-435 melanoma 72% | SW-620 colon 52.3% | MCF7 breast 56% | HCT-116 colon 30.8% | HCC-2998 colon 74.3% | KM12 colon 63.8%

COc1c2ccoc2c(/C=C/C=O)c2oc(-c3ccccc3)cc(=O)c12
active: HCT-116 colon -56.6%
inactive: RPMI-8226 leukemia 28% | OVCAR-8 ovarian 26.1% | OVCAR-5 ovarian 106% | OVCAR-4 ovarian 57.8% | SK-OV-3 ovarian 96.3% | IGROV1 ovarian 80.5% | OVCAR-3 ovarian 57.7% | HS 578T breast 74.8% | NCI/ADR-RES ovarian 32.4% | T-47D breast 47% | BT-549 breast 41.2% | MDA-MB-435 melanoma 64.6% | SW-620 colon 10% | MCF7 breast 31.5% | HCC-2998 colon 104% | KM12 colon 91.4%

Nc1ccn(C2O[C@H](CO)[C@@H](O)[C@H]2O)c(=O)n1 (stereo partly specified)
inactive: RPMI-8226 leukemia 49.8% | OVCAR-8 ovarian 58.5% | OVCAR-5 ovarian 104% | OVCAR-4 ovarian 72.3% | SK-OV-3 ovarian 90.2% | IGROV1 ovarian 82.9% | OVCAR-3 ovarian 88.7% | HS 578T breast 106% | NCI/ADR-RES ovarian 70.1% | T-47D breast 99.2% | BT-549 breast 111% | MDA-MB-435 melanoma 88.8% | SW-620 colon 72.7% | MCF7 breast 63.1% | HCT-116 colon 64.4% | HCC-2998 colon 99% | KM12 colon 72.1%

O=C(NC1CCCCC1)C(c1cccs1)N(CCc1ccccc1)C(=O)c1ccco1 (stereo unspecified)
inactive: RPMI-8226 leukemia 79.7% | OVCAR-8 ovarian 88.2% | OVCAR-5 ovarian 87.1% | OVCAR-4 ovarian 95.9% | SK-OV-3 ovarian 89.6% | IGROV1 ovarian 97.7% | OVCAR-3 ovarian 96.6% | HS 578T breast 93.8% | NCI/ADR-RES ovarian 94.3% | T-47D breast 85.1% | BT-549 breast 103% | MDA-MB-435 melanoma 104% | SW-620 colon 96.1% | MCF7 breast 88.3% | HCT-116 colon 82.9% | HCC-2998 colon 105% | KM12 colon 98%
